Test results taken from the supplement of paper PMC10849652.
Of roughly 7,900 targets only a part is listed; those with a hit were picked by preference. About 0.6% of all pairs of compound and target were hits.

What was measured:
Assay in all cases: log2 fold change, soluble protein after heating vs DMSO (PISA); higher = thermal stabilisation; K562 cells, 10 uM, 30 min; active = over 0.2 and 3.5 SD of the protein, either way, in both replicates (recomputed)
saracatinib = compound: CN1CCN(CCOc2cc(OC3CCOCC3)c3c(Nc4c(Cl)ccc5c4OCO5)ncnc3c2)CC1 [saracatinib]
Procedure, shortened: (§1)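 K562 cells (2×10^6 cells/mL) were treated with 10 μM compound for 30 min, and aliquots were heated for 3 min over 48°C-58°C. Pooled aliquots were extracted in PBS with 0.5% NP-40 at 4°C, and the supernatant after 21,000xg for 90 min was measured by TMTpro 16plex LC-MS/MS with channel sums equalised. Reported thermal stability, relative to control samples and from duplicates, is a log2 fold change.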

sotrastaurin = compound: CN1CCN(c2nc(C3=C(c4c[nH]c5ccccc45)C(=O)NC3=O)c3ccccc3n2)CC1 [sotrastaurin]
Procedure, shortened: as §1

alvocidib = compound: CN1CC[C@H](c2c(O)cc(O)c3c(=O)cc(-c4ccccc4Cl)oc23)[C@H](O)C1 [alvocidib]
Procedure, shortened: as §1

Tubastatin A = compound: CN1CCc2c(c3ccccc3n2Cc2ccc(C(=O)NO)cc2)C1 [Tubastatin A]
Procedure, shortened: as §1

[1] = compound: CNC(=O)C1=CC=CC=C1NC2=NC(=NC=C2Cl)NC3=C(C=C(C=C3)N4CCOCC4)OC
Procedure, shortened: as §1

defactinib = compound: CNC(=O)c1ccc(Nc2ncc(C(F)(F)F)c(NCc3nccnc3N(C)S(C)(=O)=O)n2)cc1 [defactinib]
Procedure, shortened: as §1

rucaparib = compound: CNCc1ccc(-c2[nH]c3cc(F)cc4c3c2CCNC4=O)cc1 [rucaparib]
Procedure, shortened: as §1

[2] = compound: CNc1nc(-c2ccc3c(N)n[nH]c3c2)cc(N2C[C@@H](C(=O)NC3CCCCC3)CC[C@H]2C)n1
Procedure, shortened: as §1

encorafenib = compound: COC(=O)N[C@@H](C)CNc1nccc(-c2cn(C(C)C)nc2-c2cc(Cl)cc(NS(C)(=O)=O)c2F)n1 [encorafenib]
Procedure, shortened: as §1

[3] = compound: COC(=O)[C@H](CCSC)NC(=O)C1=C(C=C(C=C1)NC[C@H](CS)N)C2=CC=CC=C2
Procedure, shortened: as §1

[4] = compound: COC1=CC=C(C=C1)CN2C=CC3=C2C=C(C=C3)C(=O)NO
Procedure, shortened: as §1

filanesib = compound: CON(C)C(=O)N1N=C(c2cc(F)ccc2F)S[C@@]1(CCCN)c1ccccc1 [filanesib]
Procedure, shortened: as §1

zotarolimus = compound: CO[C@H]1C[C@@H]2CC[C@@H](C)[C@@](O)(O2)C(=O)C(=O)N2CCCC[C@H]2C(=O)O[C@H]([C@H](C)C[C@@H]2CC[C@H](n3cnnn3)[C@H](OC)C2)CC(=O)[C@H](C)/C=C(\C)[C@@H](O)[C@@H](OC)C(=O)[C@H](C)C[C@H](C)/C=C/C=C/C=C/1C [zotarolimus]
Procedure, shortened: as §1

idasanutlin = compound: COc1cc(C(=O)O)ccc1NC(=O)[C@@H]1N[C@@H](CC(C)(C)C)[C@](C#N)(c2ccc(Cl)cc2F)[C@H]1c1cccc(Cl)c1F [idasanutlin]
Procedure, shortened: as §1

alisertib = compound: COc1cc(Nc2ncc3c(n2)-c2ccc(Cl)cc2C(c2c(F)cccc2OC)=NC3)ccc1C(=O)O [alisertib]
Procedure, shortened: as §1

[5] = compound: COc1cc2nc(-c3cc(F)ccc3O)nc(N[C@@H]3CNC[C@H]3C(C)(C)O)c2cc1OC
Procedure, shortened: as §1

gefitinib = compound: COc1cc2ncnc(Nc3ccc(F)c(Cl)c3)c2cc1OCCCN1CCOCC1 [gefitinib]
Procedure, shortened: as §1

[6] = compound: COc1cccc2cc(-c3nc([C@H]4CC[C@H](C(=O)O)CC4)n4ncnc(N)c34)[nH]c12
Procedure, shortened: as §1

lapatinib = compound: CS(=O)(=O)CCNCc1ccc(-c2ccc3ncnc(Nc4ccc(OCc5cccc(F)c5)c(Cl)c4)c3c2)o1 [lapatinib]
Procedure, shortened: as §1

pictilisib = compound: CS(=O)(=O)N1CCN(Cc2cc3nc(-c4cccc5[nH]ncc45)nc(N4CCOCC4)c3s2)CC1 [pictilisib]
Procedure, shortened: as §1

Sequence of UniProt Q8WUA2 (Q8WUA2 whole entry, looked up): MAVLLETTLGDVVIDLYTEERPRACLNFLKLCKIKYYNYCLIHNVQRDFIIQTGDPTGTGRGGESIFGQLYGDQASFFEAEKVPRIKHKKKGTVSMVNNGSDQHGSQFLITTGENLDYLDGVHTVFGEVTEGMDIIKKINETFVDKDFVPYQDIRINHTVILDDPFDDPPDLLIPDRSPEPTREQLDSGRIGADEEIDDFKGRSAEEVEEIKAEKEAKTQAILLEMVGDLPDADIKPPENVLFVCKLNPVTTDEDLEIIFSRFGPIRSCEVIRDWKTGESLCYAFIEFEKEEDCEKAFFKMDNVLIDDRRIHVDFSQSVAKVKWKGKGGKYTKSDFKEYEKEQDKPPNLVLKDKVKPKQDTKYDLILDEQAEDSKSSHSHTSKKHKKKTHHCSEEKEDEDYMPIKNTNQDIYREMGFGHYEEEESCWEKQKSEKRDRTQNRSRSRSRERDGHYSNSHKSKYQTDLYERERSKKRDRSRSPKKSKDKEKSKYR
Sequence of UniProt O43164 (O43164 whole entry, looked up): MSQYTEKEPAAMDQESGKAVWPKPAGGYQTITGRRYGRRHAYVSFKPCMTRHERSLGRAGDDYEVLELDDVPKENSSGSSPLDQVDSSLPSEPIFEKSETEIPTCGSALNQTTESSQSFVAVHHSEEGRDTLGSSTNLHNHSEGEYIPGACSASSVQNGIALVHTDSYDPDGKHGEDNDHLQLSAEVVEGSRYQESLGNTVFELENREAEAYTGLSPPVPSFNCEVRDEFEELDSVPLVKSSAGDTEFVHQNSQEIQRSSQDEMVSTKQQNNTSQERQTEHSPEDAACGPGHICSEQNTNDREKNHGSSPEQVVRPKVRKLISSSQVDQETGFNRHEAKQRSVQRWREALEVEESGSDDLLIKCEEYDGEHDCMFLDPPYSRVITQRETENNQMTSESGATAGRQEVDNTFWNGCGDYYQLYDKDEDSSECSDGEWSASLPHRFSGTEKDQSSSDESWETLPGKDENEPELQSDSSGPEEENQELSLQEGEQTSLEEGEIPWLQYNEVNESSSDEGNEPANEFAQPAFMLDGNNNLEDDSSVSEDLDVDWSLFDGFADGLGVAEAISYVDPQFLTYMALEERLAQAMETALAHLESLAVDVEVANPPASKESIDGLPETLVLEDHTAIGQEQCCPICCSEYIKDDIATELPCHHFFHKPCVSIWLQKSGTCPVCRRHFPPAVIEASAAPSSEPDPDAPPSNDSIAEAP
Sequence of UniProt Q93096 (Q93096 whole entry, looked up): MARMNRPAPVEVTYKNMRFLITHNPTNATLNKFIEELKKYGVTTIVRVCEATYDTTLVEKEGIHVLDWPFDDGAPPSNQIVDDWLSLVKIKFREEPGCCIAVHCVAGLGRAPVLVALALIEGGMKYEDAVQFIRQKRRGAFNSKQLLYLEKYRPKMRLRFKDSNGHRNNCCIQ
Sequence of UniProt O00233 (O00233 whole entry, looked up): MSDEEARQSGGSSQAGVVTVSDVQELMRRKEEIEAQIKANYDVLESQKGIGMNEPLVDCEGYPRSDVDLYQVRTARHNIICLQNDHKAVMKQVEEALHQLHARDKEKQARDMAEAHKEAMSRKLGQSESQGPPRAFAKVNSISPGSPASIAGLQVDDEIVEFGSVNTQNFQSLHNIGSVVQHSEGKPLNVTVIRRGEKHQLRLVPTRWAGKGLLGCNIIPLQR
Sequence of UniProt P49643 (P49643 whole entry, looked up): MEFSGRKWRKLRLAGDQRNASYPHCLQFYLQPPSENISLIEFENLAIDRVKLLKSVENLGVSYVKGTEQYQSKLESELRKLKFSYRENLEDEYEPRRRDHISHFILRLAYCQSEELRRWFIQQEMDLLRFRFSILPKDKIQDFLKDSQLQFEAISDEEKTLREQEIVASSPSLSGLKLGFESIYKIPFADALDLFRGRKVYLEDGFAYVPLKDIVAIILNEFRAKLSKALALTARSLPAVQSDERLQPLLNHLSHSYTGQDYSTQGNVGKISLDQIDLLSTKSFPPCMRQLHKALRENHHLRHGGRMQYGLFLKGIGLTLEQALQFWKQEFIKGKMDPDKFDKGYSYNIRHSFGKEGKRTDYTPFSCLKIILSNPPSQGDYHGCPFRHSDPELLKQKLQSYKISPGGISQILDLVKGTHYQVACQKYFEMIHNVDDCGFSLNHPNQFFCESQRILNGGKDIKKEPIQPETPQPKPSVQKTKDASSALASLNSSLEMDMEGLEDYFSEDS
Sequence of UniProt Q15054 (Q15054 whole entry, looked up): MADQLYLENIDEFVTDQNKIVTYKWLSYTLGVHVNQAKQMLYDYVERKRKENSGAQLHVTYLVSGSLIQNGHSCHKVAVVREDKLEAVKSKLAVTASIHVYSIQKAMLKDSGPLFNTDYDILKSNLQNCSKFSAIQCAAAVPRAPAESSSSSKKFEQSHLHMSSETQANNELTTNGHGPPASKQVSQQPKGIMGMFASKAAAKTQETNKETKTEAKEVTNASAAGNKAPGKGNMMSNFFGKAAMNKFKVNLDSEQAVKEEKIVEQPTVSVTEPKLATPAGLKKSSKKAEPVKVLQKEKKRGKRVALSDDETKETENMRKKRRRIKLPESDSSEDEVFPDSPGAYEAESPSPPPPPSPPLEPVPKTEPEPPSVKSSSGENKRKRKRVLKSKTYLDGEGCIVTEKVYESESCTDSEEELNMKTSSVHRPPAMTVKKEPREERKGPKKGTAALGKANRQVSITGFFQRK
Sequence of UniProt Q96A00 (Q96A00 whole entry, looked up): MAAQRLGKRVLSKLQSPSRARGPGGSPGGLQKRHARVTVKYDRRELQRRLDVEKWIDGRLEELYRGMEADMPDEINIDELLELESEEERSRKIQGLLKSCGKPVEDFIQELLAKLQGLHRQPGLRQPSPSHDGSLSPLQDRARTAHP
Sequence of UniProt O95997 (O95997 whole entry, looked up): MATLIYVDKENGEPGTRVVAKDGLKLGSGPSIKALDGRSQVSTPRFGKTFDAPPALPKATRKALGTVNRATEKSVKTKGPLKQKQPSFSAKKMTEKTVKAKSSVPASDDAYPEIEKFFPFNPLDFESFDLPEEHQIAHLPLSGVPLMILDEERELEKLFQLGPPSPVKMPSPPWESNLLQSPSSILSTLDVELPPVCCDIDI
Sequence of UniProt P49642 (P49642 whole entry, looked up): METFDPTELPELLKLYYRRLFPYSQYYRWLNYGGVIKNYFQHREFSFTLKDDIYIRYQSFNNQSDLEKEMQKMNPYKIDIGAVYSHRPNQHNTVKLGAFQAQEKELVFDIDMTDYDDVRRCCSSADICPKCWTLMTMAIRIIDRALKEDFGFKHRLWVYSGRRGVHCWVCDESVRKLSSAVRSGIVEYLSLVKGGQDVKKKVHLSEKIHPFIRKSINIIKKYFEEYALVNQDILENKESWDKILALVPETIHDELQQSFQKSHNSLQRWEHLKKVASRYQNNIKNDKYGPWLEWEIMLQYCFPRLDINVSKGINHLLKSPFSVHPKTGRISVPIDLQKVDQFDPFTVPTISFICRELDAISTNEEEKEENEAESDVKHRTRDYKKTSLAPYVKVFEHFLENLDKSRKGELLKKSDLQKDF
Sequence of UniProt P53350 (P53350 whole entry, looked up): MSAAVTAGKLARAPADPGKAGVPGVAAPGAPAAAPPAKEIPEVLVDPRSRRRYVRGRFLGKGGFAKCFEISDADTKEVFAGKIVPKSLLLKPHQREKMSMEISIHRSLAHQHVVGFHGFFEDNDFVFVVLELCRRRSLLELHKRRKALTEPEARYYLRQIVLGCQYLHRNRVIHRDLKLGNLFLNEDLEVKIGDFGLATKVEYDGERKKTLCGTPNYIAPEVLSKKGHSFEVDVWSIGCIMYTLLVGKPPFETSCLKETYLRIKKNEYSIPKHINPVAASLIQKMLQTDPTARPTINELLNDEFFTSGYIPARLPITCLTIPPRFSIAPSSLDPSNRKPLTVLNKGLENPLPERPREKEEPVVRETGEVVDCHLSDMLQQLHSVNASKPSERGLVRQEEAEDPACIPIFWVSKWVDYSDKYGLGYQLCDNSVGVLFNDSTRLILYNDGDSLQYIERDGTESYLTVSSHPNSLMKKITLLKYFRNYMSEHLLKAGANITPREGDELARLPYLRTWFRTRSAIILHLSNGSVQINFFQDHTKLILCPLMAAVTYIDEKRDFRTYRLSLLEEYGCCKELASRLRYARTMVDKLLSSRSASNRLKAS
Sequence of UniProt Q6L8Q7 (Q6L8Q7 whole entry, looked up): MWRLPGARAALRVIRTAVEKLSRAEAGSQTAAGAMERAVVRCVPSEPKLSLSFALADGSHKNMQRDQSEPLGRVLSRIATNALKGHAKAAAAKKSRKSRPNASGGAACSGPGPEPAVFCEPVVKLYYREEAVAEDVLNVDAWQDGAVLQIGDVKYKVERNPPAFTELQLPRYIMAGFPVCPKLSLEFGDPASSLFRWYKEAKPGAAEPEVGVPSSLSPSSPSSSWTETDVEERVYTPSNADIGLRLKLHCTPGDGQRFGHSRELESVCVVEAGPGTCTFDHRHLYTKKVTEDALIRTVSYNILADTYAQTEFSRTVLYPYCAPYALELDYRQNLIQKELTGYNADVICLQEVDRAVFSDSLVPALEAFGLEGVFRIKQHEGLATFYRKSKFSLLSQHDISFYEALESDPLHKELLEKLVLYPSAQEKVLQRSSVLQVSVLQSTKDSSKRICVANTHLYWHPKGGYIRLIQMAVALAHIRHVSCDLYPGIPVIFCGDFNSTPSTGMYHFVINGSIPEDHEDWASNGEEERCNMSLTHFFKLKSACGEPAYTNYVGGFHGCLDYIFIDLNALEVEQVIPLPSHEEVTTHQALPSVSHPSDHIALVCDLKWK
Sequence of UniProt Q9Y5Y5 (Q9Y5Y5 whole entry, looked up): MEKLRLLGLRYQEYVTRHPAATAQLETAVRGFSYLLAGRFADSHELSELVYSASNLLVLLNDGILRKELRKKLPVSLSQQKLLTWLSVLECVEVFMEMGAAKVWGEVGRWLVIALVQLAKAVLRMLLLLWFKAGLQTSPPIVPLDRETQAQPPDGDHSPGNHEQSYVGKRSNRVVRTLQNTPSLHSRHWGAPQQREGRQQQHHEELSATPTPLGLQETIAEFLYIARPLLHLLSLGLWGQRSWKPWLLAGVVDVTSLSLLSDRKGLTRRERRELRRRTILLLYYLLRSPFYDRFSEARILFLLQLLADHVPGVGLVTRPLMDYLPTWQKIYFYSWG

Row | Target | log2 fold change (saracatinib) | log2 fold change (sotrastaurin) | log2 fold change (alvocidib) | log2 fold change (Tubastatin A) | log2 fold change [1] | log2 fold change (defactinib) | log2 fold change (rucaparib) | log2 fold change [2] | log2 fold change (encorafenib) | log2 fold change [3] | log2 fold change [4] | log2 fold change (filanesib) | log2 fold change (zotarolimus) | log2 fold change (idasanutlin) | log2 fold change (alisertib) | log2 fold change [5] | log2 fold change (gefitinib) | log2 fold change [6] | log2 fold change (lapatinib) | log2 fold change (pictilisib)
1 | PRIM1 (UniProt P49642) | -0.109 (inactive) | -0.111 (inactive) | -0.007 (inactive) | 0.042 (inactive) | 0.116 (inactive) | -0.107 (inactive) | 0.084 (inactive) | 0.051 (inactive) | 0.153 (inactive) | -0.082 (inactive) | 0.04 (inactive) | 0.001 (inactive) | 0.073 (inactive) | -0.06 (inactive) | 0.052 (inactive) | -0.012 (inactive) | 0.011 (inactive) | -0.053 (inactive) | 0.007 (inactive) | 0.021 (inactive)
2 | PDE12 (UniProt Q6L8Q7) | 0.014 (inactive) | 0.018 (inactive) | -0.098 (inactive) | 0.01 (inactive) | 0.028 (inactive) | -0.04 (inactive) | -0.005 (inactive) | 0.023 (inactive) | -0.019 (inactive) | 0.007 (inactive) | 0.359 (active) | -0.052 (inactive) | 0.044 (inactive) | -0.052 (inactive) | -0.051 (inactive) | 0.014 (inactive) | -0.01 (inactive) | -0.003 (inactive) | -0.007 (inactive) | 0.074 (inactive)
3 | PEX16 isoform 2 (UniProt Q9Y5Y5) | 0.038 (inactive) | -0.02 (inactive) | -0.141 (inactive) | 0.021 (inactive) | -0.053 (inactive) | -0.106 (inactive) | 0.042 (inactive) | -0.04 (inactive) | 0.001 (inactive) | 0.05 (inactive) | 0.146 (inactive) | -0.152 (inactive) | 0.016 (inactive) | -0.076 (inactive) | -0.011 (inactive) | -0.227 (inactive) | -0.021 (inactive) | 0.193 (inactive) | 0.05 (inactive) | -0.089 (inactive)
4 | PRIM2 (UniProt P49643) | -0.013 (inactive) | -0.192 (inactive) | -0.132 (inactive) | 0.024 (inactive) | 0.009 (inactive) | -0.127 (inactive) | 0.001 (inactive) | 0.018 (inactive) | 0.052 (inactive) | -0.055 (inactive) | 0.044 (inactive) | -0.139 (inactive) | -0.132 (inactive) | 0.03 (inactive) | -0.042 (inactive) | 0.063 (inactive) | 0.069 (inactive) | -0.033 (inactive) | -0.005 (inactive) | 0.086 (inactive)
5 | PTP4A1 (UniProt Q93096) | -0.058 (inactive) | 0.061 (inactive) | -0.34 (active) | 0.036 (inactive) | 0.02 (inactive) | -0.447 (active) | -0.038 (inactive) | 0.04 (inactive) | -0.027 (inactive) | 0.029 (inactive) | 0.009 (inactive) | -0.088 (inactive) | 0.05 (inactive) | 0.089 (inactive) | -0.129 (inactive) | -0.267 (active) | 0.033 (inactive) | 0.04 (inactive) | 0.024 (inactive) | 0.068 (inactive)
6 | POLD3 (UniProt Q15054) | -0.035 (inactive) | -0.131 (inactive) | -0.229 (inactive) | 0.137 (inactive) | 0.01 (inactive) | -0.225 (inactive) | 0.018 (inactive) | 0.042 (inactive) | 0.082 (inactive) | -0.047 (inactive) | 0.002 (inactive) | -0.176 (inactive) | 0.123 (inactive) | -0.029 (inactive) | 0.002 (inactive) | -0.05 (inactive) | 0.066 (inactive) | 0.1 (inactive) | 0.098 (inactive) | 0.004 (inactive)
7 | PJA2 (UniProt O43164) | -0.057 (inactive) | -0.014 (inactive) | 0.054 (inactive) | 0.061 (inactive) | -0.013 (inactive) | -0.003 (inactive) | 0.004 (inactive) | -0.053 (inactive) | -0.003 (inactive) | 0.049 (inactive) | -0.022 (inactive) | 0.004 (inactive) | -0.071 (inactive) | 0.11 (inactive) | -0.008 (inactive) | 0.024 (inactive) | -0.016 (inactive) | 0.001 (inactive) | -0.001 (inactive) | -0.049 (inactive)
8 | PPP1R14A (UniProt Q96A00) | -0.048 (inactive) | -0.027 (inactive) | 0.025 (inactive) | 0 (inactive) | -0.021 (inactive) | -0.012 (inactive) | -0.023 (inactive) | -0.015 (inactive) | -0.025 (inactive) | -0.004 (inactive) | 0.016 (inactive) | 0.031 (inactive) | -0.028 (inactive) | -0.013 (inactive) | -0.041 (inactive) | 0.039 (inactive) | 0.012 (inactive) | -0.079 (inactive) | -0.057 (inactive) | 0.017 (inactive)
9 | PTTG1 (UniProt O95997) | -0.061 (inactive) | -0.004 (inactive) | 0.004 (inactive) | 0.141 (inactive) | -0.145 (inactive) | -0.029 (inactive) | -0.145 (inactive) | -0.088 (inactive) | -0.001 (inactive) | 0.031 (inactive) | 0.011 (inactive) | 0.052 (inactive) | -0.077 (inactive) | -0.011 (inactive) | -0.022 (inactive) | -0.156 (inactive) | -0.048 (inactive) | -0.058 (inactive) | -0.013 (inactive) | -0.07 (inactive)
10 | PLK1 (UniProt P53350) | 0.034 (inactive) | -0.223 (inactive) | 0.14 (inactive) | -0.058 (inactive) | -2.06 (active) | -0.165 (inactive) | 0.052 (inactive) | -0.008 (inactive) | 0.058 (inactive) | -0.013 (inactive) | 0.013 (inactive) | 0.068 (inactive) | -0.021 (inactive) | 0.014 (inactive) | 0.02 (inactive) | 0.092 (inactive) | -0.024 (inactive) | -0.133 (inactive) | 0.041 (inactive) | -0.072 (inactive)
11 | PLEKHM2 (UniProt Q8IWE5) | -0.002 (inactive) | -0.047 (inactive) | -0.119 (inactive) | 0.029 (inactive) | -0.215 (inactive) | -0.054 (inactive) | -0.087 (inactive) | -0.019 (inactive) | 0.058 (inactive) | -0.014 (inactive) | 0.007 (inactive) | -0.09 (inactive) | 0.053 (inactive) | -0.083 (inactive) | 0.044 (inactive) | -0.041 (inactive) | 0.075 (inactive) | -0.041 (inactive) | 0.084 (inactive) | 0.011 (inactive)
12 | PCYT1B (UniProt Q9Y5K3) | 0.133 (inactive) | -0.13 (inactive) | -0.236 (inactive) | -0.028 (inactive) | -0.028 (inactive) | -0.162 (inactive) | -0.139 (inactive) | -0.036 (inactive) | 0.04 (inactive) | -0.029 (inactive) | 0.005 (inactive) | 0.026 (inactive) | 0 (inactive) | -0.029 (inactive) | -0.156 (inactive) | 0.131 (inactive) | -0.051 (inactive) | 0.018 (inactive) | -0.019 (inactive) | -0.12 (inactive)
13 | PRMT3 (UniProt O60678) | 0.021 (inactive) | -0.046 (inactive) | 0 (inactive) | -0.017 (inactive) | 0.058 (inactive) | -0.005 (inactive) | 0.035 (inactive) | 0.011 (inactive) | 0.061 (inactive) | -0.064 (inactive) | 0.026 (inactive) | -0.099 (inactive) | 0.008 (inactive) | -0.017 (inactive) | -0.005 (inactive) | 0.098 (inactive) | -0.122 (inactive) | -0.111 (inactive) | 0.013 (inactive) | 0.048 (inactive)
14 | PPIL4 (UniProt Q8WUA2) | -0.012 (inactive) | -0.072 (inactive) | -0.071 (inactive) | -0.005 (inactive) | -0.123 (inactive) | -0.108 (inactive) | 0.07 (inactive) | 0.024 (inactive) | 0.086 (inactive) | -0.031 (inactive) | -0.001 (inactive) | 0.116 (inactive) | 0.032 (inactive) | 0.101 (inactive) | -0.003 (inactive) | 0.015 (inactive) | 0.002 (inactive) | -0.005 (inactive) | 0.02 (inactive) | 0.018 (inactive)
15 | PSMD9 (UniProt O00233) | -0.022 (inactive) | 0.001 (inactive) | -0.012 (inactive) | 0.002 (inactive) | -0.016 (inactive) | -0.034 (inactive) | -0.004 (inactive) | -0.031 (inactive) | -0.023 (inactive) | 0.005 (inactive) | -0.028 (inactive) | -0.053 (inactive) | -0.021 (inactive) | 0.005 (inactive) | -0.074 (inactive) | 0.056 (inactive) | -0.013 (inactive) | -0.005 (inactive) | -0.021 (inactive) | -0.261 (active)
